Assay results taken from PubChem BioAssay (NCI).
Several values for one entry are separate records, joined by “and”; a condition that tells them apart may be missing. Equal entries are not always repeated. Compounds without any hit were thinned out: in the full panel of roughly 79,000, 15% have a hit. Rule as the data show it: active = growth inhibition above about 70%; inactive = the rest.

Columns and labels:
[1] = NCI Yeast Anticancer Drug Screen. Data for the rad50 strain (AID 155);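 also: 0% = growth of vehicle-only cultures of the same strain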; conditions: S. cerevisiae rad50 strain growth inhibition, hits give high values; at 50.0 µM unless noted
In short: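 Yeast carrying a defined DNA repair defect were exposed to test compounds, and growth was compared with vehicle-treated controls to give percent inhibition.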

[2] = NCI Yeast Anticancer Drug Screen. Data for the mec2-1 strain (AID 157); conditions: S. cerevisiae mec2-1 strain, hits give high values; at 50.0 µM unless noted
In short: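 Yeast mec2-1 mutant treated with compound. Readout: growth inhibition vs vehicle controls.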

[3] = NCI Yeast Anticancer Drug Screen. Data for the sgs1 mgt1 strain (AID 161);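 also: 0% = growth of cultures given vehicle only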; conditions: S. cerevisiae sgs1 mgt1 strain, hits give high values; at 50.0 µM unless noted
In short: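 Read-out: growth inhibition vs vehicle controls. Cells: mutant yeast strain deficient in DNA damage repair.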

[4] = NCI Yeast Anticancer Drug Screen. Data for the cln2 rad14 strain (AID 165);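 also: 0% = growth equal to vehicle treated cultures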; conditions: S. cerevisiae cln2 rad14 strain, hits give high values; at 50.0 µM unless noted
In short: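 cln2 rad14 yeast strain; compound exposure; growth inhibition read vs vehicle controls.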

[5] = NCI Yeast Anticancer Drug Screen. Data for the bub3 strain (AID 167); conditions: S. cerevisiae bub3 mutant strain, hits give high values; at 50.0 µM unless noted
In short: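 Compounds were applied to a genetically altered yeast strain carrying a cell-cycle control defect. Growth inhibition was scored against vehicle-treated controls.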

[6] = NCI Yeast Anticancer Drug Screen. Data for the mlh1 rad18 strain (AID 175); conditions: S. cerevisiae mlh1 rad18 strain growth inhibition, hits give high values; at 50.0 µM unless noted
In short: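 Yeast w/ defined DNA-repair lesions; compound exposure; growth vs vehicle controls → % inhibition.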

Measured: growth inhibition

CC(=O)Cc1ncn(-c2cc(C)on2)n1
inactive: [1] -9.4% | [2] -20.4% | [3] -18.1% | [4] 11.6% | [5] -1.45% | [6] -13.7%

O=C1C=C(Nc2ccccc2)c2ccccc2C1=O
inactive: [1] -1.15% and 24.4% | [2] 16.4% and -8.6% | [3] 11.4% and 25.4% | [4] -14.5% and 19.9% | [5] 33.9% and 14.1% | [6] 15.2% and 12.2%

O=C1CCC(=O)N1CNc1cccc(NCN2C(=O)CCC2=O)c1
inactive: [1] -5.35% | [2] -30.9% | [3] 11.9% | [4] 10.5% | [5] 3.9% | [6] -4.6%

O=[N+]([O-])C(C(Cl)=C(Cl)Cl)=C(N1CCOCC1)N1CCOCC1
inactive: [1] -25.2% | [2] -21.1% | [3] -19.1% | [4] -9.6% | [5] 5.1% | [6] 1.85%

CCCSc1ncnc2nc[nH]c12
inactive: [1] 23.6% | [2] -1% | [3] 9.7% | [4] -15.1% | [5] -13.7% | [6] 16.9%

CCCC(=O)NC1CCc2cc(OC)c(OC)c(OC)c2-c2ccc(OC)c(=O)cc21 (stereo not given)
inactive: [1] 27.4% | [2] -40.5% | [3] 23.1% | [4] -0.9% | [5] 3.45% | [6] 3.2%

COc1ccc(SSc2ccc(OC)cc2C(=O)O)c(C(=O)O)c1
inactive: [1] -4% | [2] -19.1% | [3] -21.1% | [4] 1.4% | [5] -36.1% | [6] 1.8%

O=C(O)C(=O)Nc1ccccc1
inactive: [1] -4.45% | [2] -15.5% | [3] -5.5% | [4] -34.8% | [5] 1.65% | [6] -5.8%

Cc1ncc(CO)c(CO)c1O
inactive: [1] 3.05% and -8.25% | [2] -2.95% and -14% | [3] -4.2% | [4] 2.4% | [5] 7% | [6] 45.8% and -5.65%

CC(C)CCn1c(=O)c2c(ncn2C)n(C)c1=O
inactive: [1] 21.9% | [2] 20.3% | [3] 22.9% | [4] 10.2% | [5] -0.5% | [6] 13.2%

CN(C)c1ccc(/C=C(\C#N)C(=O)O)cc1
inactive: [1] 33.8% | [2] -12.9% | [3] 2.8% | [4] 11.7% | [5] 30.8% | [6] 38.2%

COc1ccccc1CN1CCCN(Cc2ccccc2OC)C1c1cccc(F)c1
inactive: [1] 0.75% | [2] 9.9% | [3] 0.65% | [4] 16.4% | [5] 6.65% | [6] 17.8%

O=[N+]([O-])c1ccc[nH]c1=S
inactive: [1] -5.15% | [2] -15.8% | [3] -20.4% | [4] -7.35% | [5] 23% | [6] -35.6%

COC1C(CO)OC(O)C(O)C1O (stereo not given)
inactive: [1] -6.75% | [2] 2.25% | [3] -5.2% | [4] -5.45% | [5] -6.9% | [6] 4%

COC1=CC(=O)CC(C)C12Oc1c(Cl)c(OC)cc(OC)c1C2=O (stereo not given)
inactive: [1] 2% | [2] -14.5% | [3] 20% | [4] 13.4% | [5] 67.1% | [6] 17.9%

Cc1ccc(N2CC(=O)N3CCCC(C)N3C(=O)C2)cc1 (stereo not given)
inactive: [1] 26% | [2] 8.85% | [3] 14.8% | [4] 15.8% | [5] 7.05% | [6] 10.4%

CCOC(=O)CC(=O)CC(=O)OCC
inactive: [1] 36% | [2] 2.6% | [3] -6.95% | [4] 6.1% | [5] 23% | [6] 7%

CCOP(=O)(OCC)/C(=C/n1c(=S)[nH]c2ccccc21)C(=O)OC
inactive: [1] -29.8% | [2] -55.1% | [3] -10% | [4] 0.9% | [5] -0.8% | [6] -22.2%

O=Cc1c2cnc(c1O)CSCc1ccc(cc1)CSC2
inactive: [1] 9.55% | [2] 8.45% | [3] 9.35% | [4] -11.7% | [5] -2.9% | [6] 23.5%

COc1cc2cnc(-c3ccccc3)c(O)c2cc1OC
inactive: [1] 12.3% | [2] -5.25% | [3] 12% | [4] 1.3% | [5] 40.1% | [6] -6.55%

[Mn+2].[NH-]C(Cc1ccc(O)cc1)C(=O)O.[NH-]C(Cc1ccc(O)cc1)C(=O)O (stereo not given)
inactive: [1] 0.35% | [2] 15.3% | [3] -10.5% | [4] -19.1% | [5] 0.95% | [6] -13%

Cc1ccc(C)c(CCCCS(=O)(=O)O)c1
inactive: [1] -27.9% | [2] -8.1% | [3] -5.75% | [4] -40.4% | [5] 1.2% | [6] -7.6%

COCc1ccccc1-n1nccc1S(C)=O (stereo not given)
inactive: [1] -10.9% | [2] 25.4% | [3] 1.8% | [4] 4.1% | [5] 3.25% | [6] -2.6%

CCCCCCCCC(=O)NCCOC
inactive: [1] 10.9% | [2] 2.8% | [3] 5.8% | [4] -20.8% | [5] -2.95% | [6] 10.6%

CCCCCCCCCCCCCCCCCCS(=O)(=O)CC(O)CO (stereo not given)
inactive: [1] -4.45% | [2] 5.2% | [3] -1.4% | [4] 2.4% | [5] -11% | [6] 12.4%

COc1ccc(COC(=O)Nc2ccc(Br)cc2)c(OC)c1
inactive: [1] -5.05% | [2] 33.6% | [3] 27.2% | [4] -16.6% | [5] 16.8% | [6] 9.55%

Cc1ccc(C)n1-n1c(Cc2ccc(Cl)cc2)n[nH]c1=O
inactive: [1] 8.5% | [2] 3.05% | [3] 16% | [4] 8.05% | [5] -4.4% | [6] 13.1%

O=S(=O)(O)c1ccc(N=Nc2ccc(O)cc2)cc1
inactive: [1] -15.8% and 28.8% | [2] -27.9% and -10.4% | [3] -10.1% | [4] -53.9% | [5] 3.7% | [6] -17.4% and 8.65%

C(=C1CCCCC1)c1ccccn1
inactive: [1] -9.2% | [2] 24.9% | [3] -10.7% | [4] -23.3% | [5] -18.8% | [6] -24.9%

CN(C)/N=C(\CBr)c1ccc([N+](=O)[O-])cc1
inactive: [1] -1.8% | [2] 4.9% | [3] 6.75% | [4] 11.2% | [5] -3% | [6] 5.4%

S=C(NC1CCCCC1)SSSC(=S)NC1CCCCC1
inactive: [1] -6.7% | [2] -4.65% | [3] -8.05% | [4] 15.2% | [5] -17.4% | [6] 6.8%

Cc1ccc(S(=O)(=O)C2CC(=O)N(c3ccc(F)c(Cl)c3)C2=O)cc1 (stereo not given)
inactive: [1] -26.6% | [2] 4.55% | [3] -7.6% | [4] -19.2% | [5] 4.2% | [6] -11.7%

Nc1nc2ncc(COc3ccc(C(=O)O)cc3)nc2c(=O)[nH]1
inactive: [1] 18.8% | [2] 3.2% | [3] 31.6% | [4] -16.1% | [5] 53.2% | [6] 13.6%

CSCCCCC(N)C(=O)O (stereo not given)
inactive: [1] 0.05% | [2] 3% | [3] -0.9% | [4] -14% | [5] 12.4% | [6] -3.85%

CCCC1OC(c2cc3c(cc2Br)OCO3)OCC1CC (stereo not given)
inactive: [1] -4.5% | [2] -8.9% | [3] 9.25% | [4] 3.1% | [5] 23.1% | [6] -4.7%

O=S1(=O)OCCOS(=O)(=O)C1(Br)Cc1ccccc1
inactive: [1] -67.7% | [2] -40.6% | [3] -37.5% | [4] -40.4% | [5] -63.8% | [6] -24.2%

CC1=C(C(=O)Nc2cc(=O)n(C)c(=O)n2C)C(c2cccc([N+](=O)[O-])c2)C(C(=O)Nc2cc(=O)n(C)c(=O)n2C)=C(C)N1
inactive: [1] 8.7% | [2] 32.1% | [3] 24.9% | [4] 21.9% | [5] 24.4% | [6] 41.8%

CC(=O)C[n+]1ccccc1
inactive: [1] -9.85% | [2] -9% | [3] -1.75% | [4] 3.75% | [5] 15.6% | [6] 14.2%

CCNc1ncnc2ncn(C)c12
inactive: [1] 18.9% | [2] -6.9% | [3] 15.1% | [4] 12.6% | [5] 15.1% | [6] -0.5%

O=C1OC(=O)c2c1nc1ccccc1c2-c1ccccc1
inactive: [1] -31.5% | [2] -3.9% | [3] 9.35% | [4] 26% | [5] -6.15% | [6] 23.6%
